High-throughput results (PubChem BioAssay)
Sampled rows, rich in hits. Any-hit rate of the full collection: about 4.1%.
ssDAF12 agonist: S. stercoralis DAF-12 nuclear receptor activators, primary screen, cell-based, luminescence, HEK293, GRIP1 co-expression, lit1-tk-luc; Nuclear hormone receptor DAF-12 (Strongyloides stercoralis); HEK293 ssDAF-12/GRIP1 lit1-tk-luc reporter; % of 3 µM dafachronic acid response; activation, % at 6.8 µM; 370,000 tested, 1% active; AID 652126, 2013;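 active = activation above the mean over all tested compounds plus 3 SD, cut at about 0.9% in these data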
hgDAF12 agonist: H. glycines DAF-12 receptor agonists, primary screen, cell-based, luminescence, HEK293, GAL4 fusion, UAS-luciferase | Nuclear hormone receptor DAF-12 (Heterodera glycines), GAL4 fusion | HEK293 GAL4-hgDAF12 UAS-luciferase reporter, agonist luminescence; normalized to butyrate control | activation, % at 6.8 µM | 370,000 tested, 1.8% active;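 active = activation above a cutoff set at the mean of all screened compounds plus 3 SD, cut at about 10% in these data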
DAX1 inh-1: DAX1 (NR0B1) inhibitors on StAR promoter, primary screen, cell-based, luminescence, SF-1 (NR5A1), full-length DAX-1; HEK293T StAR-luciferase reporter, SF-1/DAX-1 repression relief; inhibition, % at 6.8 µM; 370,000 tested, 1.1% active; AID 652010, 2013;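 active = inhibition above the mean over all tested compounds plus 3 SD, cut at about 3.6% in these data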;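 also: higher inhibition means more luminescence from relief of DAX-1 repression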
hcDAF12 agonist: H. contortus DAF-12 nuclear receptor activators, primary screen, cell-based, luminescence, HEK293, lit1-tk-luc reporter; HEK293 hcDAF-12 lit1-tk-luc reporter; 0% DMSO, 100% Δ7-dafachronic acid; activation, % at 6.8 µM; 370,000 tested, 1.4% active; AID 652067, 2013;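 active = activation above the mean of all tested compounds plus 3 SD, cut at about 5.5% in these data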
DAX1 inh-2: DAX1 (NR0B1) inhibitors, primary screen, cell-based, HEK293, Gal4-DAX1, luciferase luminescence; AID 504766, 2011; inhibition, % at 6.75 µM; 340,000 tested, 0.99% active; HEK293 Gal4-DAX1 luciferase reporter; Nuclear receptor subfamily 0 group B member 1 (Homo sapiens), P51843;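 active = inhibition above the mean over all tested compounds plus 3 SD, cut at about 4.2% in these data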;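 also: inhibition shows as a rise in luminescence from relieved DAX1 repression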
Target sequence (P51843 207-470 limits assumed): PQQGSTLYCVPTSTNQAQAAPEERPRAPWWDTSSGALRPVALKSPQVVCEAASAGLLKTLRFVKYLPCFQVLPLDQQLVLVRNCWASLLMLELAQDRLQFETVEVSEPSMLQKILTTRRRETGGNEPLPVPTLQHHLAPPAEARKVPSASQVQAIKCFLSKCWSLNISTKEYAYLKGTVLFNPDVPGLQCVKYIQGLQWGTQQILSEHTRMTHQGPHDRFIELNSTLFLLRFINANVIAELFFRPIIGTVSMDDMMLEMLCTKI
LXRb hcDAF ctr: LXR agonists, Gal4 luciferase reporter, confirmation, counter-screen for hcDAF-12 agonist project, cell-based, luminescence, HEK293, H. contortus campaign; shares compounds with hcDAF12 agonist; HEK293 Gal4-LXR tk-luc reporter, 24 h; normalized: DMSO 0%, positive control 100%; activation, % at 6.8 µM; 3,400 tested, under 10 active; AID 743027, 2013;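 active = mean percent activation of the reporter above a cutoff set as the average over tested compounds plus their standard deviation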
hcDAF12 conf: H. contortus DAF-12 receptor agonists, confirmation, cell-based, luminescence, HEK293, lit1-tk-luc, triplicate; shares compounds with hcDAF12 agonist; HEK293 hcDAF-12 lit1-tk-luc reporter; % of Δ7-dafachronic acid response; activation, % at 6.8 µM; 3,400 tested, 61% active;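 active = mean activation across triplicate tests above the threshold derived from the earlier primary screen, cut at about 5.5% in these data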
Of the large screens only hits and unclear results are named; the others gave an inactive call (follow-up assays come after a bar, where shown); ! = a repeat was not active.

Cn1cccc1C(=O)C(=O)Nc1cccc(Cl)c1Cl	hcDAF12 agonist 6.6 | LXRb hcDAF ctr inactive | hcDAF12 conf 12.5
Cc1cccc(Nc2nnc(SC/C(O)=C(\C#N)c3nc4ccccc4[nH]3)s2)c1	ssDAF12 agonist 1.5, hcDAF12 agonist 7.2 | LXRb hcDAF ctr inactive | hcDAF12 conf 7.0
CNc1nc2c(-c3ccc(Cl)cc3)nnn2c2ccccc12	none
CCCc1ccc(-c2cc(NC(=O)Cc3c[nH]c4ccccc34)ccc2Nc2cccnc2)cc1	none (no result: DAX1 inh-2)
Cc1ccc2c(C)nc(/N=C(\N)NC(=O)N3c4ccccc4Sc4ccccc43)nc2c1	hcDAF12 agonist 10! | LXRb hcDAF ctr inactive | hcDAF12 conf inactive
Nc1ccccc1Sc1c[nH]c2ccccc12	hcDAF12 agonist 6.8 | LXRb hcDAF ctr inactive | hcDAF12 conf inactive
Cc1ccc(NCC(=O)c2ccccc2)cc1Cl	hcDAF12 agonist 7.7 | LXRb hcDAF ctr inactive | hcDAF12 conf inactive
COCCNC(=O)c1cc2c(-c3ccc(Cl)cc3)nn(C)c2s1	hcDAF12 agonist 6.8 | LXRb hcDAF ctr inactive | hcDAF12 conf inactive
CSc1nc2ccc(NC(=O)c3ccc(F)c(F)c3)cc2s1	none
O[C@@H](CNC[C@H](O)c1ccccc1)c1ccccc1	none
CC[C@H](CCCc1ccc(OC)cc1)CCC(=O)N(c1ccccc1)c1ccccc1	none (no result: DAX1 inh-2)
Cc1ccc(-c2nnn3c2nc(NC(C)C)c2ccccc23)cc1	hcDAF12 agonist 6.8 | LXRb hcDAF ctr inactive | hcDAF12 conf inactive
O=c1cc(/C=C/c2ccccc2)oc2ccccc12	ssDAF12 agonist 1.6, hgDAF12 agonist 12, DAX1 inh-1 3.7, hcDAF12 agonist 6.9 | LXRb hcDAF ctr inactive | hcDAF12 conf 9.4
Cc1cc(NCCCn2ccnc2)n2ncc(-c3ccc(Cl)cc3)c2n1	ssDAF12 agonist 1.7, hgDAF12 agonist 19, DAX1 inh-1 3.8, hcDAF12 agonist 15 | LXRb hcDAF ctr inactive | hcDAF12 conf 19
Cc1ccc(CN2CCCCC(NC(=O)c3ccccc3C)C2=O)cc1 (stereo not drawn)	none (no result: DAX1 inh-2)
O=C1C(=C2SCCCS2)CC/C1=C\c1ccc(F)cc1	none
Cn1cc(Br)c(C(=O)Nc2c(F)c(F)c(F)c(F)c2F)n1	none
Cn1c(=O)[nH]c2c(Br)nccc21	none (no result: DAX1 inh-2)
COc1ccccc1NC(=S)N/N=C/c1cccc(C)c1	none
CCC(=O)N(CC)Cc1cc(=O)[nH]c2ccccc12	hcDAF12 agonist 6.8 | LXRb hcDAF ctr inactive | hcDAF12 conf inactive
CCCCCN1CCCCC(NC(=O)c2ccccc2OC)C1=O (stereo not drawn)	none (no result: DAX1 inh-2)
O=C(Nc1ccc(O)c(-c2nc3ccccc3s2)c1)C1=COCCO1	none
O=S1(=O)c2c(cccc2N2CC[C@H](O)C2)O[C@H]2CCN1C2	none (no result: DAX1 inh-2)
O=C(CSc1nnc(-c2ccncc2)n1-c1ccccc1)Nc1cccc2ccccc12	none (no result: DAX1 inh-2)
Cc1cccc(CN2[C@@H](C)[C@H](c3ccccc3)Oc3cc(Br)ccc3S2(=O)=O)c1	none (no result: DAX1 inh-2)
O=C1CCC(=O)N1c1ccc(-c2nc3ccccc3s2)cc1	hcDAF12 agonist 7.3 | LXRb hcDAF ctr inactive | hcDAF12 conf 9.5
